The whole screen tested about 290,000 compounds, of which about 3,000 (1%) were called active. How the calls were made is not given here. The sample as a whole holds a higher share of actives than the screen did.
Target: Polyadenylate-binding protein 1 (Homo sapiens) (UniProt P11940)
Assay: blockers of PABP interaction with poly(A) – biochemical, fluorescence polarization, uHTS, primary screen (AID 2014);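 further: calls also rest on retests at 20 µM and on dose response follow-up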
Conditions: PABP-poly(A) RNA binding, stronger effect = higher value

Polyadenylate-binding protein 1 (Homo sapiens), sequence (P11940 whole entry, looked up): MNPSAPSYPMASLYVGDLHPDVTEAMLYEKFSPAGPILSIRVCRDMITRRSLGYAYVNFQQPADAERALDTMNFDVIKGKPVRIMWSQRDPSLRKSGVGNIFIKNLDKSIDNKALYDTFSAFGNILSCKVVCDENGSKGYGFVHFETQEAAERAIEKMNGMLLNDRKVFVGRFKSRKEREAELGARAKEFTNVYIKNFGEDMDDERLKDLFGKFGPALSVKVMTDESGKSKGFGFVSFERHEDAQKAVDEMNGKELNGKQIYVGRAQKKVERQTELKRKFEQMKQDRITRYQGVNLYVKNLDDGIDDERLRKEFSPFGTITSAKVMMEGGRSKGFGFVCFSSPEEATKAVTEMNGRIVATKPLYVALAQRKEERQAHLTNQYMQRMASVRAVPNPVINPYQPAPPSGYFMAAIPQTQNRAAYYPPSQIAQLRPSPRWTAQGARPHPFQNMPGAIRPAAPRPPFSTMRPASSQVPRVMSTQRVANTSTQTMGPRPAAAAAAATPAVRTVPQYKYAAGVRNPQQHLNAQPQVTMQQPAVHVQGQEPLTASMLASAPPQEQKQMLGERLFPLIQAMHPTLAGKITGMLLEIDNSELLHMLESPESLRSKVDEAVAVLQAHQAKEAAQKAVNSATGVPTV

Structure (SMILES)	inhibition (at 35 µM)	inhibition (confirmation repeats, at 20 µM) [%]
CCc1nnc(NC(=O)/C=C/c2ccc(C)o2)s1	4.4% (active)	56.5
COc1cc(C(F)(F)F)c(C(=O)N(C)c2ccc(Cl)cc2)cn1	-5.6% (inactive)	
CC1=C(C(=O)Nc2ccccc2)C(c2ccco2)C(C#N)=C(SCC(N)=O)N1 (stereo not given)	7.1% (inactive)	
CCOc1cnc(C(=O)NNC(=O)c2ccccc2Br)o1	12.8% (active)	95.2
O=C(O)c1ccc2c(=O)n3c(nc2c1)/C(=C/c1ccc(OC(F)F)cc1OC(F)F)CC3	5.3% (inactive)	
Cc1ccnc(N2C(=O)c3ccc([N+](=O)[O-])cc3C2=O)c1	47.5% (inactive)	
Cc1cc(C)c2nc(NC(=O)C3CCCO3)sc2c1 (stereo not given)	-13.4% (inactive)	
COc1cccc(/C=C2\Sc3ccc(C(=O)NCC4CCCO4)cc3N(C)C2=O)c1 (stereo not given)	8.6% (inactive)	
COc1ccc(-c2csc(NC3OC(=O)c4ccccc43)n2)cc1 (stereo not given)	-0.5% (inactive)	
CN=C1S/C(=C\c2c(OC)cc(OC)cc2OC)C(=O)N1C	8.5% (inactive)	
C/C=C(/C)C(=O)OC1Cc2c(ccc3ccc(=O)oc23)OC1(C)C (stereo not given)	5.5% (inactive)	
CCOC(=O)c1c(C)[nH]c2c1-c1ccccc1C(=O)C2=O	-3.9% (inactive)	
COCCNC(=O)C(c1ccc(C)cc1)N(C(=O)CCC(=O)Nc1ccccn1)c1cccc(C)c1 (stereo not given)	-1.8% (inactive)	
CCOc1ccc(N(C)S(=O)(=O)c2cnc[nH]2)cc1	-4.6% (inactive)	
COc1ccccc1N1CCN(S(=O)(=O)c2ccc(Cl)cc2)CC1	-9.7% (inactive)	
Brc1ccccc1CN1CCC(Cc2ccccc2)CC1	0.9% (inactive)	
Cc1nnc(NC(=O)/C=C/c2ccco2)s1	-3.5% (inactive)	8.4
CCOCc1nnc(NC(=O)CCS(=O)(=O)Cc2ccccc2)s1	-0.4% (inactive)	
Cn1c(=O)n(C)c2cc(C(=O)Nc3ccc4c(c3)OCO4)ccc21	9.8% (inactive)	

Structure (SMILES)	inhibition (at 35 µM)	inhibition (confirmation repeats, at 20 µM) [%]
O=C(NCCCN1CCOCC1)c1cc(-c2ccccc2F)no1	-8% (inactive)	
Cc1c(C2=CCN(S(=O)(=O)c3ccc(Cl)cc3)CC2)c2ccccc2n1C	4.5% (active)	95.9
O=C(NCc1ccccn1)c1ccc2nc(-c3ccco3)c(-c3ccco3)nc2c1	77.7% (active)	
CNC(=O)CN1C(=O)NC(c2ccccc2)(c2ccccc2)C1=O	-6.2% (inactive)	
CN1CCc2c(sc3c2c(NCc2ccco2)nc2nnnn23)C1	94.1% (active)	
C/C(=C\c1ccco1)C1Nc2cccc3cccc(c23)N1	116% (active)	
Cc1cc(C)c(C(N)=O)c(Cl)n1	74.6% (active)	79.1
COc1ccc(-n2ncc3c2CC(C)(C)CC3NC(=O)CCc2c(C)noc2C)cc1 (stereo not given)	9.7% (inactive)	
CC(=O)c1ccc(OC(=O)N2CCOCC2)cc1	-1.2% (inactive)	
COCc1cc(=O)n2[nH]c(C)c(-c3ccccc3)c2n1	8.4% (inactive)	
O=C(NC1CC1)C(Cc1ccccc1)NS(=O)(=O)c1ccccc1F (stereo not given)	-3.9% (inactive)	
Cc1cc(C)cc(OCC(=O)NNC(=O)CCN2C(=O)c3ccccc3C2=O)c1	116% (active)	74.1
CC(C(=O)NCCc1ccc(S(N)(=O)=O)cc1)N1C(=O)CC(C)(C)Sc2ccccc21 (stereo not given)	-1.3% (inactive)	
COC(=O)c1cc(NS(=O)(=O)c2ccc3c(c2)c(=O)n(C)c(=O)n3C)cc(C(=O)OC)c1	3.8% (inactive)	
Cc1ccc(C)c(SCc2nc3sc(C(=O)O)c(C)c3c(=O)[nH]2)c1	-4% (inactive)	
S=C(NCc1ccc2c(c1)OCO2)NCc1ccco1	2.5% (inactive)	
N#Cc1ccccc1CN1C(=O)S/C(=C/c2cccn2-c2cccc(C(=O)O)c2)C1=O	37.4% (active)	65.8
Cc1cccc(OC(C)C(=O)N2CCc3ccccc3C2)c1 (stereo not given)	-5.4% (inactive)	
COc1ccc(CNC(=O)c2cc3c(=O)n4ccccc4nc3n(CC3CCCO3)c2=N)cc1 (stereo not given)	-5.2% (inactive)	

Structure (SMILES)	inhibition (at 35 µM)	inhibition (confirmation repeats, at 20 µM) [%]
CC(C)(C)OC(=O)NNc1c2ccccc2nc2ccccc12	-1.9% (inactive)	
CC(C)(C)C(=O)CN1C2=NCCN2c2ccccc21	-8.1% (inactive)	
COc1ccc(CCn2c(-c3ccco3)nc3nc4ccccc4nc32)cc1OC	12.4% (inactive)	
CCOc1cc(C2/C(=C(/O)c3ccc(S(=O)(=O)N4CCCCC4)cc3)C(=O)C(=O)N2CCOC)ccc1O (stereo not given)	1.6% (inactive)	
Cc1ccc(C)n1C(Cc1ccccc1)C(=O)O (stereo not given)	69.6% (active)	
O=C(O)C(c1ccccc1)N1C(=O)/C(=C\c2ccc(-c3cccc(Cl)c3)o2)SC1=S (stereo not given)	76% (active)	126
C/C(=N\NC(=O)COc1ccc(C)cc1[N+](=O)[O-])c1ccc2c(c1)OCCO2	3.8% (inactive)	
Cc1cccc(OCC(=O)NC2CC(C)(C)NC(C)(C)C2)c1	6.7% (inactive)	
COc1cc(CCC(=O)N2CCN(c3ccccc3Cl)CC2)cc(OC)c1OC	9.6% (inactive)	
CC(C)c1ccc(C(=O)NCCCc2ccccc2)cc1	-0.9% (inactive)	
O=C(N/N=C/c1ccccc1O)/C(=C/c1ccccc1)CCO	-0.9% (inactive)	
CC1=NN(C(N)=S)C(=O)C1N=Nc1cc(Cl)ccc1Cl (stereo not given)	11.1% (inactive)	
Cc1cc(OC(=O)c2c(Cl)cccc2Cl)nc(C)n1	8.5% (inactive)	
COc1ccc(Cl)cc1NC(=O)CCS(=O)(=O)c1cc2c(cc1C)NC(=O)CO2	-1.1% (inactive)	
CC1(C)Oc2ccc3ccc(=O)oc3c2/C(=N/O)C1=O	-7% (inactive)	
CS(=O)(=O)N1CCN=C1SCc1ccc(F)cc1	0.3% (inactive)	
Cc1cc(C)nc(N/N=C/c2ccncc2)n1	2% (inactive)	
CCOC(=O)c1c(S(=O)(=O)Nc2ccc(CN3CCC(C)CC3)cc2)c(C)n(C)c1C	-2.2% (inactive)	
Cc1ccc(N2NC(=O)/C(=C/C=C/c3ccco3)C2=O)cc1C	12.2% (inactive)	

Source: PubChem BioAssay AID2014 (Sanford-Burnham Center for Chemical Genomics, 2009)
